This is a sample that favours compounds with a hit; in the whole collection about 6.1% have one here.
D1 antag: antagonists of human D1 dopamine receptor; HEK293 TREx D1 cells, calcium flux, dopamine EC80; stronger effect = lower value; 3.2% of 360,000 active; activity change, negative = inhibition, % at 10 µM; in the data active means activity change below about -30%
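Cells carrying a force-coupled, tetracycline-inducible human D1 receptor report calcium flux. Each well gets a 10 s baseline, compound with 180 s monitoring, then an EC80 dopamine stimulus with a second 180 s kinetic read.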
D3 ag: agonists of human D3 dopamine receptor | P35462 | D3R DiscoveRx beta-arrestin cells, luminescence, 90 min | max activation, % | 0.58% of 410,000 active; in the data active means max activation above about 30%
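Agonist mode: compounds and dopamine controls were applied to plated cells for 90 min at 37 degrees C after an overnight attachment at 1500 cells/well. Luminescent read-out followed 30 - 60 minutes at room temperature with DiscoveRx detection reagent.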
D3 antag: blocks the human D3 dopamine receptor; P35462; D3R cells, DiscoveRx beta-arrestin luminescence, antagonist mode; stronger effect = lower value; max response, negative = inhibition, %; 2.5% of 360,000 active; AID 652054; in the data active means max response below about -50%; inconclusive means no clear call, values can overlap the other calls
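Cells plated overnight at 1500 cells/well, then exposed to library compounds with dopamine controls for 90 minutes at 37 degrees C. DiscoveRx reagent added for 30–60 minutes at room temperature; luminescence read, quantitative HTS format.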
D1 ag: agonists of human D1 dopamine receptor | P21728 | HEK293 T-REx D1 cells, calcium flux, agonist mode | activation, % at 2 µM | 1% of 360,000 active; in the data active means activation above about 30%
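Inducible HEK293 T-REx D1 cells, force-coupled to calcium signalling, were plated at 4000 cells/well with tetracycline and held overnight at 30 C. After no-wash calcium dye loading, compound-evoked calcium rise over 180 s flagged agonists.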
ERG Ets-DNA blk: ERG Ets/DNA interaction inhibition; 0.028% of 370,000 active; Potency, µM (top dose mostly 76.9 µM), hits mostly inhibitors; P11308; fluorescence polarization, His-ERG Ets domain / labelled DNA; active means well fitted inhibition curve with a large enough effect in the polarisation, with a control signal flat; inconclusive means small, poorly fitted or top-dose-only effect, or effect the other way, or a change in a side signal; inactive means no such curve, though single readings can be large or run the other way; the % refers to the polarisation;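 further: polarization taken with two DNA probes labelled with fluorescein and Texas red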
Target sequence (P11308 whole entry, looked up, the tested form may be a part): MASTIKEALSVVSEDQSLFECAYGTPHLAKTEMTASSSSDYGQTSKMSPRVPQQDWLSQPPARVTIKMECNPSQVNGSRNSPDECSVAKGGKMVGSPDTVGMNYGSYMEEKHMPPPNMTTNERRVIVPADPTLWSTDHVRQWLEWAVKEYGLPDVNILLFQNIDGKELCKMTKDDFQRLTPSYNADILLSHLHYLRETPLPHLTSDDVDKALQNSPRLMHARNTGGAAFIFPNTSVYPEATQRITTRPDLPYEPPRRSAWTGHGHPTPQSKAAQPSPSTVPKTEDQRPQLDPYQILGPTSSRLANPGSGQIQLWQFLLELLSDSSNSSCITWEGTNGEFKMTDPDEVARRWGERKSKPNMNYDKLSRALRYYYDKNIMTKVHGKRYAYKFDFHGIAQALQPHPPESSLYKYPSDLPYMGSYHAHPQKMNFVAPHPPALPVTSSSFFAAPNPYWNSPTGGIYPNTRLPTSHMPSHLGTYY
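His-tagged ERG Ets domain (1 uM in the protein solution; 300mM KCl, 50mM Tris-HCl, 1mM EDTA, 1mM DTT, pH 7.5) received compound, then a probe mix of 5 nM fluorescein-DNA and 100nM Texas-615-DNA. Fluorescence polarization was read for both dyes.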
D1 potentiator: potentiators of human D1 dopamine receptor; P21728; HEK293 TREx D1 cells, calcium flux, dopamine EC20 potentiation; potentiation, % at 10 µM; 0.036% of 360,000 active; AID 504651; in the data active means potentiation above about 30%
Large screens that a line does not name were inactive; ! = a repeat was not active.

Cc1cc(/C=C2\NC(=S)N(C)C2=O)ccc1N1CCCC1	D1 antag -45, D1 ag 331
CCOC(=O)C(=O)Nc1ccccc1C(=O)NC(C)C	D3 ag 38
CCC(=O)Nc1cccc(NC(=S)NC(=O)c2cccc(C)c2)c1	D1 antag -38
Clc1ccc(SCCCCn2cncn2)cc1	none
COC(=O)[C@@]12C[C@@H](CC(=O)NCC34CC5CC(CC(C5)C3)C4)C(=O)N(Cc3ccco3)C1=CCC(C)(C)C2	none (no result: D1 antag, D1 ag, ERG Ets-DNA blk, D1 potentiator)
Cc1cccc(C(=O)Nc2ccc(C(=O)OCc3cc(=O)n4c5c(sc4n3)CCCC5)cc2)c1	none (no result: D3 antag)
O=C(OCc1ccc(Br)cc1)c1cccnc1Cl	none
COCC(C)N1CC(O)=C(c2nc(-c3ccc(Cl)cc3)cs2)C1=N (stereo not drawn)	D1 antag -30.5
Cc1cccc(N2C(=O)c3cccc4c(N)ccc(c34)C2=O)c1	D1 ag 575.6, ERG Ets-DNA blk inconclusive
CC(=O)c1c(C)[nH]c(C(=O)N2CCc3ccccc3C2)c1C	none
Cc1ccc(Cn2c(=O)c3cccnc3n(Cc3ccc(C)cc3)c2=O)cc1	D1 antag -30 (no result: D3 antag)
O=C(Nc1nc(=S)ss1)c1ccc(Cl)cc1Cl	none
COc1ccc(S(=O)(=O)N2CCN(CCOc3ccc(Br)cc3)CC2)cc1OC	none
CC(C)n1ncc2c(C(=O)Nc3ccc(S(N)(=O)=O)cc3)cc(C3CC3)nc21	none
S=C(NCCc1ccccc1)Nc1nccs1	none
Nc1cc(Cl)nc(N/N=C/c2c(O)ccc3ccccc23)n1	D3 antag -146
CC(C)Cn1c(CNC(=O)c2ccccc2)nc2ccccc21	D3 antag -56
COC(=O)c1cc(OC)c(OC)cc1NC(=S)NC(=O)c1ccco1	D1 antag -37.5
O=C(NC(c1ccc(F)cc1)c1ccc2ccccc2n1)C1CCN(Cc2ccc(Oc3ccccc3)cc2)CC1 (stereo not drawn)	D3 antag -89 (no result: D1 antag, D1 ag, ERG Ets-DNA blk, D1 potentiator)
Cc1cc(C)n(-c2nc(NCCN(C)C)c3c4c(sc3n2)CCCC4)n1	D1 ag 33
O=C1CC(N2CCN(C/C=C/c3ccccc3)CC2)C(=O)N1Cc1cccs1 (stereo not drawn)	D3 antag -63
Cn1c(CN2CCCC2)nc2cc(NS(=O)(=O)c3ccc(Cl)cc3)ccc21	D3 antag -104, D1 ag 47
Cc1cc(O)ccc1NC(=O)CCN1C(=O)c2ccc([N+](=O)[O-])cc2C1=O	none
COC1=C(Nc2ccc(OC)cc2)C(=O)c2ccccc2C1=O	none
COc1cc2c(cc1OC)C(c1cccs1)N(C(=O)C(C)C)CC2 (stereo not drawn)	D1 antag -78.1
COc1ccccc1N1CCN(C(=O)CCC(=O)N2CCN(c3ccccc3OC)CC2)CC1	none
Cn1c(=O)n(Cc2ccccc2)c(=O)c2c1nc1n2CCCN1C1CCCCC1	none (no result: D1 antag, D1 ag, D1 potentiator)
COc1ccc(OC)c(N2C(=O)CC(Cc3cc(C)cc(C)c3)C2=O)c1 (stereo not drawn)	D3 antag -192
COc1ccccc1CN1CCN(Cc2ccco2)CC1	D3 antag inconclusive
O=C(CSc1nnc2ccccn12)Nc1ccc(N2CCOCC2)cc1	none (no result: D1 antag, D1 ag, D1 potentiator)
Cc1ccc(S(=O)(=O)Nc2ccc3c(c2)n(C)c(=O)n3C)c(C)c1	none
CCOC(=O)c1ccc(NC(=O)CC2C(=O)N(c3ccc(F)cc3)C(=O)N2Cc2ccc(C)cc2)cc1 (stereo not drawn)	none (no result: D3 antag)
CCN(CC)c1ccc2nc3c4ccccc4c(=O)cc-3oc2c1	D1 ag 42
COc1ccc(S(=O)(=O)N2CCC(C(=O)NCCC3=CCCCC3)CC2)cc1OC	D1 antag -43.0 (no result: ERG Ets-DNA blk)
Nc1cc([N+](=O)[O-])ccc1Nc1ccccc1	D3 antag inconclusive
Cc1cc(C)nc(CCNC(=O)c2cc(COc3ccc(F)cc3Cl)on2)n1	none
Cc1ccc(Nc2ncnc3sc(C)c(C)c23)cc1C	none
O=C(c1cnc2sccn2c1=O)N1CCc2ccccc2C1	D3 antag -96
COc1cccc(Nc2nnc(-c3cc4ccc(O)cc4oc3=O)s2)c1	D1 ag 369 (no result: D3 antag)
CCOc1ccc(C(=O)N2CCc3ccccc32)cc1	none
CC(C)C(=O)N1CCC1(C)C(=O)NS(=O)(=O)c1cccs1 (stereo not drawn)	D3 antag -63 (no result: D1 antag, D1 ag, ERG Ets-DNA blk, D1 potentiator)
O=C(Nc1nc2ccccc2s1)c1ccc(S(=O)(=O)N2CCCC2)cc1	D1 antag -46 (no result: D3 antag)
CCc1cccc(NC(=O)Cn2c(-c3ccccc3)cc(C(C)=O)c2C)c1	D1 antag -33.1
CSc1ccc(CNC(=O)C2(C)CCCN(C(C)C)C2)cc1 (stereo not drawn)	none (no result: D1 antag, D1 ag, ERG Ets-DNA blk, D1 potentiator)
CCOC(=O)c1c(NC(=O)C2C3C=CC(CC3)C2C(=O)O)sc(C)c1CC (stereo not drawn)	none
COc1ccccc1NS(=O)(=O)c1cccc(C(=O)NNC(=O)c2ccc(=O)[nH]c2)c1	D1 antag -32 (no result: D1 potentiator)
O=C(NC1CCCC1)C(c1ccncc1)N(C(=O)Cc1cccs1)c1cccc(F)c1 (stereo not drawn)	D1 antag -32
Cc1ccc2nc(-c3sc4nc(C)ccc4c3N)[nH]c2c1	D1 antag -38
CCOC(=O)CC1C(=O)NCCN1c1nc2ccc(C)cn2c(=O)c1/C=C1\SC(=S)N(C(C)CC)C1=O (stereo not drawn)	D1 antag -47, D1 ag 584, D1 potentiator 34 (no result: D3 ag, D3 antag, ERG Ets-DNA blk)
COc1ccc(C(=O)NC2CC2)cc1OC1CCN(Cc2ccccc2O)CC1	D1 antag -38
CCOC(=O)N1CCN(C(=O)CN(C)S(=O)(=O)c2ccc3c(c2)C(C)(C)C(=O)N3C)CC1	none
COn1c(C)c(C)c2c3nonc3ccc21	none
O=C(O)/C=C/c1cccnc1	D1 antag -80
c1cncc(-c2nnc(SCc3cccc4ccccc34)o2)c1	none
CCCCS(=O)(=O)Nc1ccc2ncn(C)c(=O)c2c1	none
CCNC(=O)C1(C)CCCN(Cc2ccc(-n3ccnc3)cc2)C1 (stereo not drawn)	none (no result: D1 antag, D1 ag, ERG Ets-DNA blk, D1 potentiator)
O=C(NCCc1ccccc1)C(=O)Nc1nccs1	D1 ag 32.6
COc1cc(SSc2cc(OC)cc([N+](=O)[O-])c2N)c(N)c([N+](=O)[O-])c1	D3 antag -77
Cc1cc(Br)cn2c(Cc3cccc(Cl)c3)c(-c3ccco3)nc12	D3 antag -63 (no result: D1 antag, D1 ag, ERG Ets-DNA blk, D1 potentiator)
Cc1ccc(NC(=O)C2CCN(S(=O)(=O)c3c(C)noc3/C=C/c3ccco3)CC2)cc1C	none (no result: D3 antag)
COc1ccc(C(=O)Nc2nc(C)cc(C)n2)cc1	none
CC(=O)N1CCN(C(C)=O)C1c1ccccc1	none
